The record followed here is PubChem BioAssay (EPA / NIEHS).

The nature of test [1]: ACEA_ER_AUC_viability: ACEA Biosciences xCELLigence Real-Time Cell Analysis on Estrogen Receptor Agonism for Viability (AID 2283782).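 Note: continuous compound exposure with impedance area under curve over 80 h; hit means loss of impedance signal meaning reduced cell growth or viability.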 A digest of the protocol:
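T-47D; phenol red-free RPMI1640 + 10% CS-FBS; 8 conc., 1:4 serial, max 100 uM final, ≤0.5% DMSO; n = 2; continuous exposure; impedance monitored to 80 h post-dose; AUC vs DMSO.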

The test system of test [2] is frog Estrogen Receptor (ESR1), gene 398734. The test is described as follows: ATG_frER1_XSP1: Attagene TRANS-FACTORIAL Multi-Species (XSP1) HepG2 Assay for frog Estrogen Receptor (ESR1) (AID 2283777). A digest of the protocol:
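Human hepatoma HepG2 cells carried transiently transfected multiplexed Gal4-driven reporters and were exposed to test chemicals for 24 hours. Transcripts were quantified by fluorescent RT-PCR with capillary electrophoresis, referenced to DMSO.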

The test system of test [3] is zebrafish Estrogen Receptor (ESR2A), gene 317734. The test is described as follows: ATG_zfER2a_XSP1: Attagene TRANS-FACTORIAL Multi-Species (XSP1) HepG2 Assay for zebrafish Estrogen Receptor (ESR2A) (AID 2283778). The essentials:
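Cells were transfected, dosed for 24 h, then total RNA was isolated. After oligo(dT) reverse transcription, reporter sequences were amplified, FAM-labelled by primer extension, digested with HpaI and sized by capillary electrophoresis; DMSO served as baseline.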

Test [4] addresses chicken Estrogen Receptor (ESR1), ESR1 (gene 396099) (UniProt P06212). The test is described as follows: ATG_chERa_XSP1: Attagene TRANS-FACTORIAL Multi-Species (XSP1) HepG2 Assay for chicken Estrogen Receptor (ESR1) (AID 2283779). The essentials: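 Human liver HepG2, transient MRTU transfection (NR-Gal4 chimeras, GAL4-UAS reporters); 24 h compound exposure; 3 nM 6-alpha-fluorotestosterone in medium. Total RNA → RT-PCR → 6-FAM primer extension → HpaI → CE. Positive direction vs DMSO baseline.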

In test [5] the test system is turtle Estrogen Receptor (ESR1), gene 101933533. The test is described as follows: ATG_trERa_XSP1: Attagene TRANS-FACTORIAL Multi-Species (XSP1) HepG2 Assay for turtle Estrogen Receptor (ESR1) (AID 2283781). As to the method: (§1) ATG_XSP1_multi-species_TRANS is a cell-based, multiplexed assay created by modifying the existing Attagene TRANS-FACTORIAL system to include a panel of nuclear receptors from some or all the following species: human (Homo sapiens), mouse (Mus musculus), frog (Xenopus laevis), zebrafish (Danio rerio), chicken (Gallus gallus), and turtle (Chrysemys picta). The ECOTOX-FACTORIAL format uses HepG2, a human liver cell line, with measurements taken at 24 hours after chemical dosing in a 24-well plate. Xsp1 included 3 nM 6-alpha-fluorotestosterone to partially stimulate the androgen receptor.ATG_trERa_XSP1 is one of 29 assay components measured or calculated from the ATG_XSP1_multi-species_TRANS assay. It is designed to make measurements of mRNA induction, a form of inducible reporter, as detected with fluorescence intensity signals by Reverse transcription polymerase chain reaction (RT-PCR) and Capillary electrophoresis technology.The assay endpoint ATG_trERa_XSP1 was analyzed in the positive analysis fitting direction relative to DMSO as the negative control and baseline of activity. Using a type of inducible reporter, measures of mRNA for gain-of-signal activity can be used to understand the reporter gene at the transcription factor-level as they relate to the gene ER. Furthermore, this assay endpoint can be referred to as a primary readout, because this assay has produced multiple assay endpoints where this one serves a reporter gene function. To generalize the intended target to other relatable targets, this assay endpoint is annotated to the nuclear receptor intended target family, where the subfamily is steroidal.
(§2) Human liver HepG2 cells are transiently transfected with multiple reporter transcription units (MRTUs) in 6-well plates using FuGene 6 reagent (Roche; 3 ml FuGene/1 mg DNA). The MRTU constructs are regulated by a cis-regulating element (promoter). […] A major difference between the CIS and TRANS system is that in CIS activities of endogenous TFs are measured, whereas the TRANS assay evaluates changes in activities of exogenous, chimeric NR-Gal4 proteins. […] At the end of 24 hour incubation, total RNA was isolated using TriZol reagent (Invitrogen). The isolated RNA is then reverse-transcribed using oligo(dT) primer and Mo-MLV reverse transcriptase (Invitrogen) with DNAse I (Ambion) treatment for 30 min. The one-tenth of the produced cDNA was amplified by PCR using Taq DNA polymerase (Invitrogen) and two reporter sequence-specific primers. The PCR products were fluorescently labeled by primer extension with 6-arboxyfluorescein (6-FAM) 5'-labeled reporter sequence-specific primer (2 min at 95 C, 20 s at 68 C and 10 min at 72 C) and these products were digested with 5U of HpaI (New England Biolabs) for 2h at 37 C. The fragments were purified using Qiaquick PCR columns (Qiagen), analyzed on an ABI 3130xL genetic analyzer (Applied Biosystems) with peak positions identified by using a set of X-rhodamine (ROX)-labeled MapMarker1000 molecular weight standards (BioVentures). The raw capillary electrophoresis data was processed using Attagraph software (Attagene).

Test [6] addresses AR (gene 367) (UniProt P10275). The test is described as follows: ACEA_AR_agonist_80hr: ACEA Biosciences xCELLigence Real-Time Cell Analysis on Androgen Receptor Agonism for Proliferation (AID 2283783).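 Note: hits increase impedance growth signal above DMSO baseline.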 The essentials:
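Androgen-driven proliferation in 22Rv1 cells is tracked as electrical impedance, taken 80 h after continuous exposure to compound (eight concentrations, 1:4 steps, maximum 100 uM final). Activity is fitted in the positive direction with DMSO as baseline.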

In test [7] the target is AR (gene 367) (UniProt P10275). The test is described as follows: ACEA_AR_antagonist_80hr: ACEA Biosciences xCELLigence Real-Time Cell Analysis on Androgen Receptor Antagonism for Proliferation (AID 2283787).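 Note: 22Rv1 human prostate cancer cells with growth followed by electrical impedance; hits lower the impedance growth signal relative to DMSO.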 A digest of the protocol:
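Growth-kinetic antagonist readout in 22Rv1 cells, taken 80 h after continuous compound exposure. Activity fitted as signal loss relative to DMSO negative control.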

For test [8], the target named is Estrogen receptor beta (Homo sapiens) (UniProt Q92731). The test is described as follows: ATG_hERb_XSP1: Attagene TRANS-FACTORIAL Multi-Species (XSP1) HepG2 Assay for human Estrogen Receptor (ESR2) (AID 2283788). As to the method:
as §1, with “receptor.ATG_hERb_XSP1” for “receptor.ATG_trERa_XSP1”, “ATG_hERb_XSP1” for “ATG_trERa_XSP1”
as §2

Test [9] has as its target Estrogen receptor (Homo sapiens) (UniProt P03372). The test is described as follows: ATG_hERa_XSP1: Attagene TRANS-FACTORIAL Multi-Species (XSP1) HepG2 Assay for human Estrogen Receptor (ESR1) (AID 2283780). The essentials:
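HepG2 cells transiently transfected with GAL4-UAS reporter units and chimeric NR-Gal4 constructs; 24 h after dosing, reporter mRNA quantified by RT-PCR and capillary electrophoresis. Medium contained 3 nM 6-alpha-fluorotestosterone; activity fitted as gain-of-signal versus DMSO.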

Broadly, the AC50 is the concentration at which the activity in the assay is half-maximal.

Inconclusive results are not listed. Active and inactive are the calls of the source. Rule for the calls: active = hit-call score of the fitted dose curve at least 0.9, where 1 is the maximum; inconclusive = response in the unintended direction; inactive = score below 0.9.

Chain of AR (gene 367) (P10275 whole entry, looked up): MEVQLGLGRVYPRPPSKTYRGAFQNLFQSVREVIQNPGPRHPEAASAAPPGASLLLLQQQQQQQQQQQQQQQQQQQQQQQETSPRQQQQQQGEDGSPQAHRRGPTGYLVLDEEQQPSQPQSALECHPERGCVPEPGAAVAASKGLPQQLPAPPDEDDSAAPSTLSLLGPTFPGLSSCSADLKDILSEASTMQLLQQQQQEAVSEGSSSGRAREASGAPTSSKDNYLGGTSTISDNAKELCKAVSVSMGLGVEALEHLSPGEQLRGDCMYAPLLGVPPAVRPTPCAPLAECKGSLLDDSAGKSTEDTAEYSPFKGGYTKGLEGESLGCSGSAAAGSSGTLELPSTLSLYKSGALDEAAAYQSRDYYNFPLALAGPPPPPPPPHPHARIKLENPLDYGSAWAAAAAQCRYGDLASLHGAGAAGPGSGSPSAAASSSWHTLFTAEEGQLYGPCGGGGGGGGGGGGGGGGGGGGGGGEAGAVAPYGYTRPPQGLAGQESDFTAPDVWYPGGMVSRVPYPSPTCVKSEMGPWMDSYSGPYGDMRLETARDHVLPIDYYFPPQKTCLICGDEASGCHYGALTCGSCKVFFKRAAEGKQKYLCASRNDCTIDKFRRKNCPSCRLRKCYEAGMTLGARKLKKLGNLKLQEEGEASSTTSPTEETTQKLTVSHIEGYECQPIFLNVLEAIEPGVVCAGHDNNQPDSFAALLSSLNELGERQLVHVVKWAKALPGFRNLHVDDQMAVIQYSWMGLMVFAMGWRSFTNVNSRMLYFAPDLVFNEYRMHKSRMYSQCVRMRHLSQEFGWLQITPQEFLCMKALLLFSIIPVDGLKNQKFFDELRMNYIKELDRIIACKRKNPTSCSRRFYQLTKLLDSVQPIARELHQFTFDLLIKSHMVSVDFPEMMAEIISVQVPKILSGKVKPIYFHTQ
Chain of Estrogen receptor beta (Homo sapiens) (Q92731 whole entry, looked up): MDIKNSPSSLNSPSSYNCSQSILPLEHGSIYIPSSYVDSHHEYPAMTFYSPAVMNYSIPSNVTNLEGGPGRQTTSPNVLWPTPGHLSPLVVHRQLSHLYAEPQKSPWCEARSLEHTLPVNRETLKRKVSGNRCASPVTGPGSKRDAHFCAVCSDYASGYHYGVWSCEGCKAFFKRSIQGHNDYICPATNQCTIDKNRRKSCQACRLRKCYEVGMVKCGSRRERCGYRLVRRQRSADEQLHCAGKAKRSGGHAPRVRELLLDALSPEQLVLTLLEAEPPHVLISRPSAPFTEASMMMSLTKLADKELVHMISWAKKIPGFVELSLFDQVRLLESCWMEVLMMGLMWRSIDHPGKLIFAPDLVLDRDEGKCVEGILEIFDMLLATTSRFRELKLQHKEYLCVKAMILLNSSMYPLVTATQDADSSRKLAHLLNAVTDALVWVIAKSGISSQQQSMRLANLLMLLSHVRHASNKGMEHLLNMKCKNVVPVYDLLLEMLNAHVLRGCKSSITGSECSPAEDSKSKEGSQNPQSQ
Chain of Estrogen receptor (Homo sapiens) (P03372 whole entry, looked up, the tested form may be a part): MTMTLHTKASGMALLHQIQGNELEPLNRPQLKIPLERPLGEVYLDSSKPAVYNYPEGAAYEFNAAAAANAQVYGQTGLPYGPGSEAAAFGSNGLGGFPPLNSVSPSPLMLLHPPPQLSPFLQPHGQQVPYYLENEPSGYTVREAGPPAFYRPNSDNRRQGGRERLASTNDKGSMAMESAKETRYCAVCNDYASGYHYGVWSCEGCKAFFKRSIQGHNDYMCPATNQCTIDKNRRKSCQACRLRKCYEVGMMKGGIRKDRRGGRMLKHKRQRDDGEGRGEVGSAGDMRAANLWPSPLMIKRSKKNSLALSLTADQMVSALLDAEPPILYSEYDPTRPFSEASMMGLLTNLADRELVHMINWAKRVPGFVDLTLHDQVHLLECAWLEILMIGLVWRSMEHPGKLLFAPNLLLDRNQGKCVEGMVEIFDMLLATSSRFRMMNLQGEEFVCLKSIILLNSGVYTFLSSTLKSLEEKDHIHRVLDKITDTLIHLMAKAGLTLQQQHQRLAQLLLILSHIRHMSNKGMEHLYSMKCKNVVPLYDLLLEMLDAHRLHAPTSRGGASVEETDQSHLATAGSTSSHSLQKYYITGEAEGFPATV
Chain of chicken Estrogen Receptor (ESR1), ESR1 (gene 396099) (P06212 whole entry, looked up, the tested form may be a part): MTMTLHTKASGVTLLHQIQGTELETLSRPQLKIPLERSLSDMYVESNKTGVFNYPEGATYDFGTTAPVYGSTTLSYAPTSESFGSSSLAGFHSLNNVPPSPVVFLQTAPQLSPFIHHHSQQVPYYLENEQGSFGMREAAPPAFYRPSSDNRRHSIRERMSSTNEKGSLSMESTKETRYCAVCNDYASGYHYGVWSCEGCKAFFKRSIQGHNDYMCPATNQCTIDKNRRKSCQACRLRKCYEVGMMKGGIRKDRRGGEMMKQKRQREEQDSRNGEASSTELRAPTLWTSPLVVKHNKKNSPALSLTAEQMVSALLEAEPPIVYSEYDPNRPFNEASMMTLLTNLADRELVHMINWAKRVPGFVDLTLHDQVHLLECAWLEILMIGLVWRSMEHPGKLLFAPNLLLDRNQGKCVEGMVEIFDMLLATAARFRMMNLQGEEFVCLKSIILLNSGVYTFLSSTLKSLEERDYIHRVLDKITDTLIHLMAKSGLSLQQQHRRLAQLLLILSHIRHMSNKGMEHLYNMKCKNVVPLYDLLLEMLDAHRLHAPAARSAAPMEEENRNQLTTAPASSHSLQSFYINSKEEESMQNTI

Take `CC(C)(C)C(O)/C(=C\c1ccc(Cl)cc1Cl)n1cncn1` (centres undefined): the AC50 in test [1] was 81.1 µM (active).

For the compound `OCCOc1ccccc1`, the compound was called inactive in test [1].

With `Oc1ccc(Cl)cc1Cc1ccccc1`, the AC50 is 2.63 µM (active) in [2], 2.74 µM (active) in test [5], 18.3 µM (active) [middle of 9 runs] in [1] and 11.2 µM (active) with AR (gene 367) [7]. The call (in test [3]; in test [4]; with AR (gene 367) [6]; in [8]) was inactive.

`CN1CSC(=S)N(C)C1`: the AC50 in test [1] is 39.7 µM (active).

As for `O=[N+]([O-])c1c(Cl)c(Cl)c(Cl)c(Cl)c1Cl`, the AC50 in test [1] is 72.3 µM (active); in the test with AR (gene 367) [7], 74.6 µM (active). Further, the outcome with AR (gene 367) [6] was inactive.

Consider `CC1(C)C(C=C(Cl)Cl)C1C(=O)OC(C#N)c1ccc(F)c(Oc2ccccc2)c1` (centres undefined), for which the AC50 in [2] is 13.9 µM (active); in [4] it was 27.5 µM (active); in test [5], 27.5 µM (active); in test [1], 74.3 µM (active). Also, the result in test [3], in test [9] and in [8] was inactive.

In the case of `N#CN`, the call in test [1] was inactive.

As to `Oc1cc(Cl)ccc1Oc1ccc(Cl)cc1Cl`, the outcome in test [2], in [4] and in test [8] was inactive. Further, the AC50 in test [3] was 4.96 µM (active); in test [5] it was 5.85 µM (active); in [1], 21.9 µM (active) [middle of 6 runs].

In the case of `CCc1ccc(C(=O)NN(C(=O)c2cc(C)cc(C)c2)C(C)(C)C)cc1`, the call in test [1] was inactive.

In the case of `CCCN(CCOc1c(Cl)cc(Cl)cc1Cl)C(=O)n1ccnc1`, the compound was called inactive in [4] and in test [8]. In addition, the AC50 in test [1] is 74.9 µM (active).

Regarding `CCOC1Oc2ccc(OS(C)(=O)=O)cc2C1(C)C` (centres undefined), the AC50 with AR (gene 367) [7] is 50 µM (active).

Turning to `CCCN(CCC)c1c([N+](=O)[O-])cc(C(F)(F)F)cc1[N+](=O)[O-]`, the concentration at half-maximal activity (AC50) is 7.74 µM (active) in [2], 27.2 µM (active) in test [4], 27.9 µM (active) in [5] and 62.7 µM (active) with AR (gene 367) [7]. Moreover, the compound was classed as inactive (in test [9]; with AR (gene 367) [6]).

Turning to `CC[C@H](C)[C@H]1O[C@]2(C=C[C@@H]1C)C[C@@H]1C[C@@H](C/C=C(\C)[C@@H](O[C@H]3C[C@H](OC)[C@@H](O[C@H]4C[C@H](OC)[C@@H](O)[C@H](C)O4)[C@H](C)O3)[C@@H](C)/C=C/C=C3\CO[C@@H]4[C@H](O)C(C)=C[C@@H](C(=O)O1)[C@]34O)O2` (tested in a mixture with another compound), the AC50 in [1] is 6.89 µM (active).

As to `CCC(C)Nc1c([N+](=O)[O-])cc(C(C)(C)C)cc1[N+](=O)[O-]` (centres undefined), in test [1], the outcome was inactive.

`COc1nn(CSP(=S)(OC)OC)c(=O)s1`: the compound was classed as inactive in test [1].

`CNC(=O)Oc1ccccc1OC(C)C`: the call in [1] was inactive.

On to `N#Cc1c(Cl)c(Cl)c(Cl)c(C#N)c1Cl`, for which, in [1], the AC50 is 1.54 µM (active).

In the case of `O=[N+]([O-])/N=C1\NCCN1Cc1ccc(Cl)nc1`, the compound was classed as inactive in the test with AR (gene 367) [7].

In the case of `C#CCN1C(=O)COc2cc(F)c(N3C(=O)C4=C(CCCC4)C3=O)cc21`, the result in the test with AR (gene 367) [6] was inactive. Further, the AC50 with AR (gene 367) [7] was 64.5 µM (active).

Turning to `CCOCN(C(=O)CCl)c1c(C)cccc1CC`, the compound was called inactive in [4] and in test [9]. Also, in test [1], the AC50 is 79.5 µM (active).

As for `O=S1OCC2C(CO1)C1(Cl)C(Cl)=C(Cl)C2(Cl)C1(Cl)Cl` (centres undefined), the compound was classed as inactive (in [2]; in test [4]; with AR (gene 367) [6]). Besides, the AC50 was 1.98 µM (active) in test [9], 1.98 µM (active) in test [5], 71.8 µM (active) in test [1] and 9.11 µM (active) with AR (gene 367) [7].

Take `COP(=S)(OC)Oc1ccc(SC)c(C)c1`: the AC50 was 5.04 µM (active) in test [2]; 45.9 µM (active) in test [3]; 25.6 µM (active) in test [4]; 26.5 µM (active) in [9]; 26.6 µM (active) in test [5]; 22.2 µM (active) in [8]. The outcome in [1] was inactive.
